Hit rate of the full screen: of about 10,000 compounds, about 320 (3.2%) were called active. Cut-off read from the data, not from the text of the source: active = CPE inhibition mostly above about 9.1% (no sharp cut-off); inactive = mostly below about 7.2%. Many of the other results were omitted from the sample, so actives are more common in it than they were.

A short description of the assay: Dengue virus cytopathic effect inhibitors, cell-based, CPE readout, HTS (AID 540333). The following applies: Dengue virus CPE inhibition in host cells, at 20 µM; active compounds read high. (In general: Protection from cytopathic effect is a common read-out in antiviral testing.)
In the case of `Cc1ccc(CN2C(=O)C(CC(C)C)Nc3ncnc(N4CCN(c5ccccn5)CC4)c32)cc1` (centres undefined), the CPE inhibition is 2.52% (inactive).

For the molecule `Cc1ccc(C=Nc2ccccc2C(=O)Nc2ccccc2)cc1`, the CPE inhibition is 0.36% (inactive).

In the case of `O=C1C=C(c2cc(C(F)(F)F)cc(C(F)(F)F)c2)C[C@@H](c2ccc3c(c2)OCO3)C1`, the CPE inhibition was 17.9% (active).

On to `COC(=O)c1ccccc1NC(=O)C1CCCO1` (centres undefined), for which the CPE inhibition is 3.31% (inactive).

Turning to `CCCn1c(SCC(=O)N2N=C3/C(=C/c4ccc(OC)cc4)CCCC3C2c2ccc(OC)cc2)n[nH]c1=O` (centres undefined), the CPE inhibition was 10.2% (active).

Regarding `COC(=O)c1c(NC(=O)COC(=O)[C@@H](NS(=O)(=O)c2ccccc2)C(C)C)sc2c1CCC2`, the CPE inhibition is 24% (active).

Turning to `Cc1ccc(N=Cc2cc3c(cc2O)OC(N)=C(C#N)C3c2ccccc2)cc1` (centres undefined), the CPE inhibition was 23.4% (active).

For `C=CCNC(=O)c1c(CSc2ccc(Cl)cc2)noc1C(=O)NCCC`, the CPE inhibition was 0.85% (inactive).

With `COc1ccc(C(=O)NCC(=O)OCC(=O)N2CCN(S(=O)(=O)c3ccccc3)CC2)cc1`, the CPE inhibition entry was “inactive”.

As to `CC1CCCCN1CC(=O)Nc1ccccc1Sc1ccccc1` (centres undefined), the CPE inhibition was 18.4% (active).

For `COC(C(=O)Nc1ccc(Cl)cc1C)c1ccccc1` (centres undefined), the CPE inhibition is 1.5% (inactive).

Consider `CC(C)C(=O)NC(=S)Nc1ccc(S(=O)(=O)N2CCCC2)cc1`, for which the CPE inhibition result was “inactive”.

`CC(=O)Nc1ccc(S(=O)(=O)NCC(=O)OCC(=O)NC(=O)C2CCCCC2)cc1`: the CPE inhibition was 0.165% (inactive).

In the case of `O=C(Nc1cccc(-c2cn3ccccc3n2)c1)c1cccs1`, the CPE inhibition is 0.18% (inactive).

Turning to `CC(C)(C)OC(=O)NCC(=O)Oc1cc2oc(=O)cc(-c3ccccc3)c2cc1Cl`, the CPE inhibition is 24.3% (active).

Regarding `O=C(CCCC(=O)N1CCN(c2ccc([N+](=O)[O-])cc2)CC1)c1ccccc1`, the CPE inhibition was 0.355% (inactive).

As to `COc1ccc(CCNC(=O)COc2ccc(S(=O)(=O)NC3CCCCC3)cc2Cl)cc1OC`, the CPE inhibition was 2.27% (inactive).

With `COc1ccc(COc2ccccc2C(=O)NCc2ccccc2)cc1F`, the CPE inhibition was 1.67% (inactive).

On to `N=C1SC(c2ccccc2)C(=O)N1c1ncc(Cc2ccccc2)s1` (centres undefined), for which the CPE inhibition was 0.6% (inactive).

As for `CCn1cc(/C=C/C(=O)Nc2ccn(Cc3c(F)c(F)cc(F)c3F)n2)cn1`, the CPE inhibition entry is “inactive”.

In the case of `COc1cccc(-c2ncc3ccccc3c2CO)c1`, the CPE inhibition entry is “inactive”.

Turning to `Cc1ccc(/C=C2\SC(=S)N(CCCC(=O)Nc3nccs3)C2=O)cc1`, the CPE inhibition is 0.46% (inactive).

On to `Cc1cc(=O)[nH]c(N/N=C/c2ccc(Br)s2)n1`, for which the CPE inhibition entry is “inactive”.

On to `O=C(Nc1ccc(Cl)c(C(F)(F)F)c1)C(=O)N1CCCCC1`, for which the CPE inhibition is 1.26% (inactive).

Consider `CC(=O)O[C@H]1CC[C@@]2(C)[C@@H](CC[C@H]3[C@@H]4CC[C@H](C(C)O)[C@@]4(C)CC(=O)[C@@H]32)C1` (some centres undefined), for which the CPE inhibition entry was “inactive”.

In the case of `CC(=O)Nc1ccc(NC(=O)COC(=O)C2(c3ccc(Cl)cc3)CCCC2)cc1`, the CPE inhibition is 0.545% (inactive).

With `Cc1cccc(CC(=O)N2CCN=C2SCc2ccc([N+](=O)[O-])cc2)c1`, the CPE inhibition entry is “inactive”.

In the case of `O=C(OC(C(=O)Nc1cccc(C(F)(F)F)c1)c1ccccc1)C1CCCCC1` (centres undefined), the CPE inhibition is 21.9% (active).

In the case of `COC(=O)[C@@]1(Cc2ccc(F)cc2)[C@H]2c3cc(C(=O)N(C)C)n(C[C@H](O)CO)c3C[C@H]2CN1C(=O)c1ccccc1`, the CPE inhibition was 0.25% (inactive).

Take `Cc1ccc(NC(=O)c2cccs2)cc1S(=O)(=O)Nc1cccc(Cl)c1`: the CPE inhibition is 7.68% (inactive).

For the molecule `CCOP(=O)(OCC)C(Nc1ccccc1)c1cc(OC)ccc1OC` (centres undefined), the CPE inhibition entry is “inactive”.

As to `Cc1ccc(S(=O)(=O)N/N=C2/CCCCC2C2CCCCC2)cc1[N+](=O)[O-]` (centres undefined), the CPE inhibition is 0.01% (inactive).

Turning to `COC(=O)c1cnn(-c2nc(OC)cc(OC)n2)c1C`, the CPE inhibition is 0.205% (inactive).

For the molecule `CCn1c(SCC(=O)N/N=C/c2c[nH]c3ccccc23)nnc1-c1ccc(C(C)(C)C)cc1`, the CPE inhibition was 14.2% (active).

As to `O=C(CSc1nc2ccc(Cl)cc2[nH]1)N1CCN(C(=O)c2ccco2)CC1`, the CPE inhibition was 0.04% (inactive).

In the case of `CC(C(=O)Nc1sc2c(c1C(=O)NCC1CCCO1)CCC2)N1C(=O)c2ccccc2C1=O` (centres undefined), the CPE inhibition entry was “inactive”.

Regarding `Cc1ccc(NC(=O)c2cc3c(s2)CCCC3)cc1S(=O)(=O)Nc1ccccc1Cl`, the CPE inhibition was 1.93% (inactive).

As for `COc1cc(C=Nc2cccc([N+](=O)[O-])c2C)ccc1OC(C)=O`, the CPE inhibition was 4.63% (inactive).

In the case of `COc1ccc(OCC(=O)N2c3ccccc3CCc3ccccc32)cc1`, the CPE inhibition result is “inactive”.

Consider `CCC(=O)Nc1ccc(NC(=O)/C=C/c2ccc(Cl)cc2)cc1`, for which the CPE inhibition is 21.6% (active).

As to `Cc1ccc(OCC(=O)Nc2cccc(S(=O)(=O)N3CCCCC3)c2)c([N+](=O)[O-])n1`, the CPE inhibition was 0.73% (inactive).

With `O=C(/C=C/c1cccc(Cl)c1)NCc1ccncc1`, the CPE inhibition is 0.12% (inactive).

In the case of `Cc1ccc(CSc2ccc(-c3ccc4c(c3)OCO4)nn2)cc1`, the CPE inhibition result is “inactive”.

With `CCOC(=O)c1cccc(S(=O)(=O)N2CCCC2)c1`, the CPE inhibition is 0.06% (inactive).

On to `CC(=O)Nc1cccc(Oc2ncnc3scc(-c4ccc(C(C)C)cc4)c23)c1`, for which the CPE inhibition is 15% (active).

Regarding `Cc1ccc2nc(N3CC(=O)Nc4ccccc43)nc(-c3ccccc3)c2c1`, the CPE inhibition was 1.55% (inactive).

As for `COc1cc(OC)cc(-c2c(C#Cc3ccsc3)c3cc(-c4cccc5[nH]ccc45)ccc3n2C)c1`, the CPE inhibition is 6.79% (inactive).

With `CCOc1cc(C2Nc3ccccc3C(=O)N2c2ccccc2)c(Br)cc1OCC(=O)O` (centres undefined), the CPE inhibition entry was “inactive”.

As to `COc1ccccc1CNC(=O)C(NS(=O)(=O)c1ccc2c(c1)OCCO2)C(C)C` (centres undefined), the CPE inhibition result was “inactive”.

For `Cc1c(NC(=O)/C(C#N)=C/c2ccc(-c3ccccc3Cl)o2)c(=O)n(-c2ccccc2)n1C`, the CPE inhibition is 3.41% (inactive).

As for `COc1ccc(NC(=O)CN2C(=O)C(c3ccccc3)=NC23CCCCCC3)cc1OC`, the CPE inhibition is 0.935% (inactive).

Take `Cc1ccc(S(=O)(=O)NCCC(=O)Nc2ccc(C)c(Cl)c2)cc1C`: the CPE inhibition was 12.8% (active).

On to `COc1ccc(NC(=O)CN2C(=O)C(c3ccccc3)=NC23CCCCCC3)cc1`, for which the CPE inhibition is 5.39% (inactive).

For `CCOC(=O)CN1C(=O)S/C(=C/c2ccc3c(c2)n(C)c(=O)n3C)C1=O`, the CPE inhibition is 0.01% (inactive).

`CSc1ccc(/C=C(\C#N)C(=O)NC2CCCCC2C)cc1` (centres undefined): the CPE inhibition was 18.5% (active).

For the molecule `Cc1ccc(/C=N/n2c(C)cc(C)c(C#N)c2=O)o1`, the CPE inhibition was 1.26% (inactive).

Take `CC(C)(C)[C@H]1C=C(C(=O)NCc2ccccc2)O[C@@H](OCCCCO)C1`: the CPE inhibition was 0.655% (inactive).

Take `CCOc1ccc(N2C(=O)/C(=C/c3ccco3)N(C)C2=S)cc1`: the CPE inhibition is 3.13% (inactive).

As to `CN(c1cccc(NC(=O)CN(c2ccc(Cl)c(Cl)c2)S(=O)(=O)c2ccccc2)c1)S(C)(=O)=O`, the CPE inhibition was 5.86% (inactive).

Consider `Cc1ccc(S(=O)(=O)N(CC(=O)Nc2ccccc2-c2ccccc2)c2ccc(C)cc2C)cc1`, for which the CPE inhibition was 10.8% (inactive).

For the molecule `Cc1ccc(C)c(NC(=O)COC(=O)c2cccc3c2C(=O)c2ccccc2C3=O)c1`, the CPE inhibition is 0.805% (inactive).

Take `CC1CCCC(NC(=S)NC(=O)c2ccccc2Br)C1C` (centres undefined): the CPE inhibition is 21.1% (active).

For `Cc1ccc(C2CC(=O)C=C(NCC(C)C)C2)cc1` (centres undefined), the CPE inhibition result was “inactive”.

For `O=C(NC(=S)NC1CCCC1)c1ccccc1Br`, the CPE inhibition was 0.11% (inactive).

As to `C[C@@H](NC(=O)c1nc[nH]c1C(=O)OCc1ccccc1)c1ccccc1`, the CPE inhibition was 0.97% (inactive).

Regarding `Cc1ccc(SCC(=O)NCc2ccncc2)cc1`, the CPE inhibition result is “inactive”.

With `Cc1ccc(-n2c(SCC(=O)N3c4ccccc4Sc4ccccc43)nnc2-c2ccncc2)cc1`, the CPE inhibition was 13.2% (active).

Consider `Cn1cc([N+](=O)[O-])c(C(=O)N/N=C/c2ccc([N+](=O)[O-])cc2)n1`, for which the CPE inhibition was 0.11% (inactive).

As for `CCCCNc1c(-c2cccc(SC(C)CC)c2)nc2ccc(Cl)cn12` (centres undefined), the CPE inhibition is 1.45% (inactive).

Turning to `Oc1c(C=C2N=c3ccccc3=N2)sc(=S)n1C1CCCC1`, the CPE inhibition is 0.885% (inactive).

Take `N#C/C(=C\c1cccn1-c1ccccc1)C(=O)NC1CCCCC1`: the CPE inhibition is 2.54% (inactive).

With `CCOc1ccc(/C(O)=C2/C(=O)C(=O)N(CC3CCCO3)C2c2cccs2)cc1` (centres undefined), the CPE inhibition is 0.87% (inactive).

Consider `Cc1nnc(SCc2cc(=O)oc3ccc4ccccc4c23)n1Cc1ccccc1`, for which the CPE inhibition result was “inactive”.

As to `COc1cc(SC)ccc1C(=O)NCCc1ccccc1`, the CPE inhibition is 0.785% (inactive).

`COc1cccc(NC(=O)CCC(=O)Nc2cccc(OC)c2)c1`: the CPE inhibition was 0.18% (inactive).

Regarding `CC(C)(C)[C@H]1C=C(C(=O)Nc2ccccc2)O[C@@H](OCCCCO)C1`, the CPE inhibition result was “inactive”.

As for `Cc1ccc(C(=O)N/C(=C/c2ccco2)C(=O)NCCc2c[nH]c3ccccc23)cc1`, the CPE inhibition is 0.17% (inactive).

Regarding `Clc1ccc(C2[C@H]3CN(CC4CCCCC4)[C@H](c4ccccc4)C34CC2(c2ccccc2)C4)cn1` (some centres undefined), the CPE inhibition is 4.18% (inactive).

Consider `CCn1cc([N+](=O)[O-])c(C(=O)N2N=C(c3ccc(OC)cc3OC)CC2c2ccccc2O)n1` (centres undefined), for which the CPE inhibition is 0.7% (inactive).

Regarding `O=C(Nc1ccn(-c2ccccc2)n1)c1ccc(Cl)cc1`, the CPE inhibition is 0.155% (inactive).

Regarding `CCOc1ccc(NCc2nnc(SCc3ccc(Cl)cc3)n2-c2ccccc2)cc1`, the CPE inhibition is 15.5% (active).

Regarding `Cc1nnc(SCC(=O)NC(C)(C)C)n1C1CCCCC1`, the CPE inhibition entry is “inactive”.

Regarding `C=CCOC(=O)C1=C[C@@H](c2ccc(C(F)(F)F)cc2)C[C@@H](OCCCCO)O1`, the CPE inhibition was 0.15% (inactive).

In the case of `CCOc1ccccc1NC(=S)NNS(=O)(=O)c1c(C)cc(C)cc1C`, the CPE inhibition entry was “inactive”.

Regarding `CCC(C(=O)OCC(=O)Nc1ccccc1-c1ccccc1)c1ccccc1` (centres undefined), the CPE inhibition is 4.5% (inactive).

With `CC1(C)CC(=NOC(=O)c2ccccc2)CC(C)(C)N1O`, the CPE inhibition was 3.8% (inactive).

For `CCOc1ccc(/C=C/C(=O)NCc2ccccc2)cc1`, the CPE inhibition result is “inactive”.

As for `CN(CC(=O)Nc1ccc(F)cc1)c1ccc(S(=O)(=O)N2CCCCC2)cc1[N+](=O)[O-]`, the CPE inhibition was 2.78% (inactive).

On to `O=C(CN1CCN(Cc2ccccc2)CC1)Nc1ccc(S(=O)(=O)N2CCOCC2)cc1`, for which the CPE inhibition entry was “inactive”.

The record behind these values is PubChem BioAssay AID540333 (Southern Research Specialized Biocontainment Screening …, 2011).
